# Test results from PubChem BioAssay (NCI).
# This is part of a sample that, as a whole, favours compounds with a hit. Of some 83,000 tested, about 20% had one in any assay.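 Values shown are percent growth following 48 h exposure of cells in 96-well plates to a single concentration of compound; below 10 was considered active.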 Unmarked numbers belong to inactive results. The source made the active and inactive calls.
# Tested on: MOLT-4 leukemia
# Assay: NCI-60 one-dose screen, 48 h (100 = growth as untreated, 0 = no growth, -100 = all killed)
# Conditions: 10 µM unless noted
# Experimental: Growth inhibition of the MOLT-4 human tumor cell line is measured as a screen for anti-cancer activity. Cells are grown in 96 well plates and exposed to the test compound for 48 hours. Compounds are tested at a single concentration, which is 10^-5 M for most compounds. The reported endpoint is percent growth (GI% or GIPRCNT), where numbers from 0 - 100% represent growth inhibition, and numbers from -100% - 0 represent cell death. For example, a value of 40 represents 60% growth inhibition. A value of 0 means no net growth occurred over the course of the experiment. A value of -40 indicates 40% of cells at the beginning of the experiment died by the end of the experiment. A value of -100 means all cells are dead at the end of the experiment.
# NCI-60 Human Tumor Cell Lines Screen was performed using the standard one-dose NCI protocol, which is described in more detail at https://dtp.cancer.gov/discovery_development/nci-60/default.htm.
# Compounds with GIPRCNT values below 10 were considered active. Activity score was based on GIPRCNT using the following formula: […]
# Score is 0 for GIPRCNT values of 100 or above, 50 for GIPRCNT values of 0, and 100 for GIPRCNT values of -100.
row,SMILES,growth
1,COc1ccc(NC(=O)Nc2ccc(-c3ccc(OC)c(OC)c3)nc2C)cc1,85.6%
2,CCCCCCCCCCCC(=O)OCCNC(=O)C[n+]1ccccc1,104%
3,COC(=O)c1oc2c(C(C)=O)c(OCCN3CCCCC3)ccc2c1C,108%
4,COc1cc2ncnc(Oc3ccc(NC(=O)Nc4ccc(C5(C#N)CCCC5)cc4)c4ccccc34)c2cc1OC,60.9%
5,CC/C(=C(\CC)c1ccc(OCCN(CC)CC)cc1)c1ccc(OCCN(CC)CC)cc1,42.6%
6,COc1cc(/C=C2/Oc3cc4occc4c(OC)c3C2=O)ccc1OCC(=O)Nc1ccncc1,110%
7,O=C1COc2ccccc2C(=O)N1CCCCN1CCCCC1,83.2%
8,COc1ccc(N)c(S)c1,91%
9,O=C(NCCNc1nccc(-c2c(-c3cccc(O)c3)nc3sccn23)n1)c1cccc(C(F)(F)F)c1,61.5%
10,CCCC(=O)Oc1ccc(/C(=C(\C)c2ccc(OC)cc2)c2ccc(OCCN3CCCCC3)cc2)cc1,72.5%
11,Cc1ccn2cc(Cc3cc(=O)oc4c3ccc3ccccc34)c(=O)nc2c1,87.9%
12,CC(CCC(=O)O)[C@H]1CCC2C3C(=O)C[C@@H]4CC(=O)CC[C@]4(C)C3CC(=O)[C@@]21C (stereo not given in full),96.7%
13,Cn1cnc([N+](=O)[O-])c1N1c2ccncc2Sc2ccncc21,91.6%
14,c1ccc([Se]CCCN2CCN(CCC[Se]c3ccccc3)CC2)cc1,127%
15,O=C(/C=C/c1ccccc1)Oc1ccc(/C=C/c2cc(OC(=O)/C=C/c3ccccc3)cc(OC(=O)/C=C/c3ccccc3)c2)cc1,86.8%
16,O=C(NCCNc1nccc(-c2c(-c3cccc(O)c3)nc3sccn23)n1)c1ccccc1O,46.2%
17,CCOC(=O)c1cnc2c(OC)ccc(OC)c2c1Cl,113%
18,O=C1c2ccccc2OC=C(c2ccccc2)N1CCCCN1CCCCC1,60.6%
19,NC(=NCCCOc1ccc(F)cc1)Nc1ccc(Cl)c(Cl)c1,36.1%
20,CC(C)(C)NC(C1=CC(C)(C)c2ccccc2C1=O)c1ccccc1 (stereo not given),-47.4% (active)

row,SMILES,growth
1,COc1cc(-c2nc(SCC(=O)Nc3ccc(C(C)=O)cc3)[nH]c(=O)c2C#N)cc(OC)c1OC,3.84% (active)
2,CC(C)CNCC(=O)Nc1ccc(Cc2ccc(NC(=O)CNCC(C)C)cc2)cc1,23.1%
3,C=CC(C)(O)CCC1C(=C)CCC2C(C)(C)CCCC12C (stereo not given),89.9%
4,COC(=O)CCCNS(=O)(=O)c1cc(C(=O)Nc2ccc(NC(=O)c3cc(S(=O)(=O)NCCCC(=O)OC)c(O)c(O)c3O)cc2)c(O)c(O)c1O,87.6%
5,O=C(Nc1ccc(-n2ccc3c(NC(=O)c4ccccc4)ncnc32)cc1)c1ccc(Cl)c(C(F)(F)F)c1,4.17% (active)
6,Oc1ccc(Cl)cc1Sc1cc(Cl)ccc1O,80.9%
7,S=C=NP1(N=C=S)=NP(N=C=S)(N=C=S)=NP(N=C=S)(N=C=S)=NP(N=C=S)(N=C=S)=N1 (stereo not given),57.9%
8,O=C(O)c1ccccc1C(=O)c1ccc(I)cc1,94.3%
9,Nc1c(C(=O)O)[nH]c(=O)[nH]c1=O,96.2%
10,COc1ccc(/C=C/C(=O)c2ccc(Oc3ncnc4ccccc34)cc2)cc1OC,56.6%
11,c1nc(SC2=NCCN2)c2[nH]cnc2n1,16%
12,COc1ccc(/C=C/C(=O)c2ccc(NC(=O)CSc3nnc(-c4cc(OC)c(OC)c(OC)c4)o3)cc2)cc1,-25.9% (active)
13,COc1ccc(-c2nnc(SCC(=O)Nc3ccc(C(=O)/C=C/c4ccc(Cl)cc4)cc3)o2)cc1OC,41.1%
14,O=C(Nc1ccccc1F)Nc1ccccc1Cl,69.3%
15,C#C[C@H](O)/C=C/CCCCCCC#C[C@H](O)CC[C@@H](O)C#CCCCCCC/C=C/[C@@H](O)C#C,0.882% (active)
16,CC1CCc2cc(F)cc3c(=O)c(C(=O)O)cn1c23 (stereo not given),97.3%
17,CCn1cc(/C=C2\Oc3cc(OCC#N)ccc3C2=O)c2cc(OC)ccc21,12.9%
18,COc1cc2ncn3c(=O)c4c5c(sc4nc3c2cc1OC)CCCCC5,106%
19,COc1ccc(OCC(O)CN2CCN(c3ccc(Cl)cc3)CC2)cc1 (stereo not given),107%
20,Nc1ncnc2c1ncn2C1OC(COC(c2ccccc2)(c2ccccc2)c2ccccc2)C(O)C1O (stereo not given),78.8%
